The record followed here is ChEMBL document CHEMBL2218924, “A broad activity screen in support of a chemogenomic map for kinase signalling research and drug discovery” (Biochem J, 2013).

For orientation: residual activity means the signal under treatment as a percentage of the control signal.

Test [1] has as its target T1, Serine/threonine-protein kinase TBK1 (Homo sapiens) (UniProt Q9UHD2).
T1 sequence (whole entry): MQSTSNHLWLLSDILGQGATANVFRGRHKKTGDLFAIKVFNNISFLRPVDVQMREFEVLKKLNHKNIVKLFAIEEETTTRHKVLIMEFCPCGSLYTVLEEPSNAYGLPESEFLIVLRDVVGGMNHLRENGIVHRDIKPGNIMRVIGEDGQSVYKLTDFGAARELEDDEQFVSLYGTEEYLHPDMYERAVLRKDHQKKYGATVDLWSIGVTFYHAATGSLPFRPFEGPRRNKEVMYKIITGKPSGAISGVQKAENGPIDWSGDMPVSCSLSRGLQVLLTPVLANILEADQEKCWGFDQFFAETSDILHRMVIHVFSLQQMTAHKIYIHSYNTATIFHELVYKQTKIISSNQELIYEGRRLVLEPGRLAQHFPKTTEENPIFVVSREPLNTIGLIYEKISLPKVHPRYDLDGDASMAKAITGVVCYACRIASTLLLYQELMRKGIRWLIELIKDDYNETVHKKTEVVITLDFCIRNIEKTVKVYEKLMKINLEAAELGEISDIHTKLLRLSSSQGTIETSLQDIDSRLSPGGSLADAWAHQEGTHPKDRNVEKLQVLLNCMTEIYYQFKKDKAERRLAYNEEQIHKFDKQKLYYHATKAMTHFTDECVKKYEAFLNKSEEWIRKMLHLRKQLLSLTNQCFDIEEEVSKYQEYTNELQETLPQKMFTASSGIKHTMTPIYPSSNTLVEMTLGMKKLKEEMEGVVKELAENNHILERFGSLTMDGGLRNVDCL
As to conditions: at 10 µM.

The target in test [2] is T2, TGF-beta receptor type-1 (Homo sapiens) (UniProt P36897).
T2 sequence (whole entry): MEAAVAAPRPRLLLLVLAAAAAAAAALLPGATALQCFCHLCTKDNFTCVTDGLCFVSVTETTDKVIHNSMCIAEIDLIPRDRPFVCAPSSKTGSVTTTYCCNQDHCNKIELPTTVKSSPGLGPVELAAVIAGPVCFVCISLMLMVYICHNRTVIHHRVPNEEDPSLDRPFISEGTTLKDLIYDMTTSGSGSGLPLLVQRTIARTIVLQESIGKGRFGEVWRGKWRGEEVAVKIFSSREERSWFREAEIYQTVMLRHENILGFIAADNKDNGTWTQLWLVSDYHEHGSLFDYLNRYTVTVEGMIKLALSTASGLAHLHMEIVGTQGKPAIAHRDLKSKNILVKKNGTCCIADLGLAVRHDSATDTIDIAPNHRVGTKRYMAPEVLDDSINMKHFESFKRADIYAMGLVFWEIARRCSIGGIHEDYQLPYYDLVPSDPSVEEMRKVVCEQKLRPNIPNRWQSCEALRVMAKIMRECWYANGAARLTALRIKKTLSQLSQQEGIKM
As to conditions: at 1 µM.

The target in test [3] is T2, TGF-beta receptor type-1 (Homo sapiens). As to conditions: at 10 µM.
Test [4] addresses Insulin-like growth factor 1 receptor (Homo sapiens) (UniProt P08069). As to conditions: at 1 µM.
Test [5] has the same target. As to conditions: at 10 µM.
Test [6] has as its target T3, Inhibitor of nuclear factor kappa-B kinase subunit alpha (Homo sapiens) (UniProt O15111).
T3 sequence (whole entry): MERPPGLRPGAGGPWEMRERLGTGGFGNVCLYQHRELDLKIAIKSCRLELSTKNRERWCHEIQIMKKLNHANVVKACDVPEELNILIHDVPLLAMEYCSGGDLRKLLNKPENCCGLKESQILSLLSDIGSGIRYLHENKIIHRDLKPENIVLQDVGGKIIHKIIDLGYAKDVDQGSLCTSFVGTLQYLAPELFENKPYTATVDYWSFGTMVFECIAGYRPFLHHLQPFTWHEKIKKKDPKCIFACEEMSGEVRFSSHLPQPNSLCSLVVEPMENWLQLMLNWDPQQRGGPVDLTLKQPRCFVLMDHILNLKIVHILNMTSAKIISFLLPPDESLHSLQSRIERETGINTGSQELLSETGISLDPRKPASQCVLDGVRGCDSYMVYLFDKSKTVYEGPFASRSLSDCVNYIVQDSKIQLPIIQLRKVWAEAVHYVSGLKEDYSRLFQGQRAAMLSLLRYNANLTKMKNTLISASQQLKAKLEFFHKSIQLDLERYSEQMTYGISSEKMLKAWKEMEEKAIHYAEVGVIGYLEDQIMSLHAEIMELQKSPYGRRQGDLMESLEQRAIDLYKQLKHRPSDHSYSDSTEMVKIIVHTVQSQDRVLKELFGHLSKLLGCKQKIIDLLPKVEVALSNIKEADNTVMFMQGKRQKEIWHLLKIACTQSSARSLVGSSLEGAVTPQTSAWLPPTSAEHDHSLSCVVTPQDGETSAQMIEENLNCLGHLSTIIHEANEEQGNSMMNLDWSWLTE
The following applies: at 1 µM.

Test [7] has as its target T3, Inhibitor of nuclear factor kappa-B kinase subunit alpha (Homo sapiens). As to conditions: at 10 µM.
For test [8], the target named is T4, Inhibitor of nuclear factor kappa-B kinase subunit beta (Homo sapiens) (UniProt O14920).
T4 sequence (whole entry): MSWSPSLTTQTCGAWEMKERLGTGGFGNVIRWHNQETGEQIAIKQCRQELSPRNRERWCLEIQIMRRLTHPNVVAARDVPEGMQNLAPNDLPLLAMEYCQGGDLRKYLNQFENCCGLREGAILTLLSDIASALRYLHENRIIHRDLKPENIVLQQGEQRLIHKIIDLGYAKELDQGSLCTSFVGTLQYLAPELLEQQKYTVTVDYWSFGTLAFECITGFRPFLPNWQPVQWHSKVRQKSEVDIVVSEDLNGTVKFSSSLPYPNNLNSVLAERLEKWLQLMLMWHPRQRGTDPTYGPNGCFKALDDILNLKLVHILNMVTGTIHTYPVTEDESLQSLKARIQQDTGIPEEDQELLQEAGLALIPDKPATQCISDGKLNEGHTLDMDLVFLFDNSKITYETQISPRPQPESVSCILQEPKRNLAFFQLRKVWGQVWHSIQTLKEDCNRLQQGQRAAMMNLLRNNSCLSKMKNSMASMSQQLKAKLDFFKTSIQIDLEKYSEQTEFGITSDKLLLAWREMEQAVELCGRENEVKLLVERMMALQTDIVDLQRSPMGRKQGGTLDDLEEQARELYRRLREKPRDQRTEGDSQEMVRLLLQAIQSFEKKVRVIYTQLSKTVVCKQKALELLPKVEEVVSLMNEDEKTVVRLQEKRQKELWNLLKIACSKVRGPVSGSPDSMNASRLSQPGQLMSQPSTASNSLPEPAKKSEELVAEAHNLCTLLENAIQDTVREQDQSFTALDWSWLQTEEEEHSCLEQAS
The following applies: at 1 µM.

In test [9] the target is T4, Inhibitor of nuclear factor kappa-B kinase subunit beta (Homo sapiens). As to conditions: at 10 µM.
For test [10], the target named is Insulin receptor (Homo sapiens) (UniProt P06213). The following applies: at 1 µM.
Sequence of Insulin receptor (Homo sapiens) (P06213 28-758 limits assumed): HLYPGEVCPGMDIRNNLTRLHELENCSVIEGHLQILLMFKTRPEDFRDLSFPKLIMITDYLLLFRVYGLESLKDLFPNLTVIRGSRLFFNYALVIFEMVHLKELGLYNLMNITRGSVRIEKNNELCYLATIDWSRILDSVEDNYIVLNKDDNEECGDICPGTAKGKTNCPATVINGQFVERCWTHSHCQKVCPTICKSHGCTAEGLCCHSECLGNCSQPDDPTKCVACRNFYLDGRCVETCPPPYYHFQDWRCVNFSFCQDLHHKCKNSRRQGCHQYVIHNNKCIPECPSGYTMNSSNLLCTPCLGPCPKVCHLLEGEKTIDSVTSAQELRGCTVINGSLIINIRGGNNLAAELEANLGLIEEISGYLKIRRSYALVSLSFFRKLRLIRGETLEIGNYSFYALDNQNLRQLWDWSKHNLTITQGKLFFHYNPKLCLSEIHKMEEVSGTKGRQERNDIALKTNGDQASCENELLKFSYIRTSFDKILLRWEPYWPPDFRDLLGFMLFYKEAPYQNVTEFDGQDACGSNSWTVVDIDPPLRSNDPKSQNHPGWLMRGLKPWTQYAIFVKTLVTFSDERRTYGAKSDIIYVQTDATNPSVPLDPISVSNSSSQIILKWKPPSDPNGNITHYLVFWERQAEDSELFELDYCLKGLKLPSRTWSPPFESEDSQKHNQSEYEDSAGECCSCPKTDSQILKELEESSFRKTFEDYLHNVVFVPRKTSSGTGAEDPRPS
Sequence of Insulin receptor (Homo sapiens) (P06213 763-1382 limits assumed): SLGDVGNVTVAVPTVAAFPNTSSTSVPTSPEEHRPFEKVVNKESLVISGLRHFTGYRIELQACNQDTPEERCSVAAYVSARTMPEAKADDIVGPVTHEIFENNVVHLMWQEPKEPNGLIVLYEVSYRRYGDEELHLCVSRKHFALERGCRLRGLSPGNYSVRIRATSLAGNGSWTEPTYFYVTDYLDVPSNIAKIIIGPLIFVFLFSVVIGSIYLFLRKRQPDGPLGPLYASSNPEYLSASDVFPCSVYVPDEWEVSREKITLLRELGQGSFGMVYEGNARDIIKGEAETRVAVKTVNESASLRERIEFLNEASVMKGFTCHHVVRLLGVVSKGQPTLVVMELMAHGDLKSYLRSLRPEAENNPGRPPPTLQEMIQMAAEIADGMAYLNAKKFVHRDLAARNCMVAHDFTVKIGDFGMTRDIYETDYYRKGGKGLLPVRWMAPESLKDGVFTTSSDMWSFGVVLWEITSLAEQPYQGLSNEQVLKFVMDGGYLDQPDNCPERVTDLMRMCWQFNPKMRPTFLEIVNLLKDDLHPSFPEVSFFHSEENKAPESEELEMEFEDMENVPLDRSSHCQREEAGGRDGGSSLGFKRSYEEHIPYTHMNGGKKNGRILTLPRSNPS

Sequence of Insulin-like growth factor 1 receptor (Homo sapiens) (P08069 31-736 limits assumed): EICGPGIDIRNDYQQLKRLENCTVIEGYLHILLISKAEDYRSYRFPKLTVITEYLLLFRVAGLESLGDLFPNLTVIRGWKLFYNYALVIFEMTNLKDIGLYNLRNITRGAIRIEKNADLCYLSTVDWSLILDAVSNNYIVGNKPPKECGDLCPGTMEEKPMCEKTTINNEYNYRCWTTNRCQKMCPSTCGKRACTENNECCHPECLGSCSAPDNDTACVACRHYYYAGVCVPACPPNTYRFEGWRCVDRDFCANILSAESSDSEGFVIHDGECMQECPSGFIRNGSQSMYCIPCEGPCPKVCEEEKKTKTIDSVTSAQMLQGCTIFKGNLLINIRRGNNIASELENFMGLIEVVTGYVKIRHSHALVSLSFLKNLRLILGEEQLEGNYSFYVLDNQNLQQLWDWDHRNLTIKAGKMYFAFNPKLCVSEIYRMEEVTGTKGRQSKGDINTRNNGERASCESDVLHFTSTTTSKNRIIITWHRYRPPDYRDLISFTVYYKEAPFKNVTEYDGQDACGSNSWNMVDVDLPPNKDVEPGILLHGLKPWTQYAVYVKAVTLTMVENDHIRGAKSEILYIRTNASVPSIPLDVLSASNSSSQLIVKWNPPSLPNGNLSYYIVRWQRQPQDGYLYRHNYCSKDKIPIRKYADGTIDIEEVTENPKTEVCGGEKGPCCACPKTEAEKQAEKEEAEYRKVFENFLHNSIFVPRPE
Sequence of Insulin-like growth factor 1 receptor (Homo sapiens) (P08069 741-1367 limits assumed): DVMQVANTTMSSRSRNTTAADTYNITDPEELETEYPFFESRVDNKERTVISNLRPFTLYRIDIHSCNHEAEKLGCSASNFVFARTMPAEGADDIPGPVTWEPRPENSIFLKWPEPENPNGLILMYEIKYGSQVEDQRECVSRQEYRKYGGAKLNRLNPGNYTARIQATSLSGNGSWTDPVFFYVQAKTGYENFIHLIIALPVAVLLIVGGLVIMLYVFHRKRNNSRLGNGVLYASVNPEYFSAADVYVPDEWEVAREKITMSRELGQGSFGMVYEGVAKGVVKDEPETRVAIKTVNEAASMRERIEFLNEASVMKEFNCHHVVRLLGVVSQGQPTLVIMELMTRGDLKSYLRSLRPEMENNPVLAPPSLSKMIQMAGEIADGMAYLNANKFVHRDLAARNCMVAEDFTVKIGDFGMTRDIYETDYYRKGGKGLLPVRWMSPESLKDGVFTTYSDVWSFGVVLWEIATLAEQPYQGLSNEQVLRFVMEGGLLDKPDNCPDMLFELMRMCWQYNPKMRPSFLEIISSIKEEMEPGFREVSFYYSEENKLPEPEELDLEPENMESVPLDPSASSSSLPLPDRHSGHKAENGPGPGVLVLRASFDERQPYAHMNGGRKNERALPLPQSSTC

With `CC(C)c1nn(-c2c(Cl)cccc2Cl)c2nc(Cc3ccc(OCCO)cc3)[nH]c(=O)c12`, the residual activity in test [1] was found to be 63%; in test [2], 94%; in [3] it was 86%; in test [4], 105%; in test [5], 107%; in [6], 99%. The residual activity is 90% in test [7], 109% in test [8], 100% in test [9] and 85% in test [10].
